From PubChem BioAssay (NCI) come the findings set out here.

Test [1] is described as follows: NCI Yeast Anticancer Drug Screen. Data for the rad50 strain (AID 155).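 Further: 0% = growth of vehicle-only cultures of the same strain.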 The note with it: S. cerevisiae rad50 strain growth inhibition; at 50.0 µM; active compounds read high. The method, boiled down:
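DNA repair mutant yeast, compound exposure, growth read-out; inhibition is taken relative to vehicle.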

Test [2] is described as follows: NCI Yeast Anticancer Drug Screen. Data for the mec2-1 strain (AID 157). Conditions: S. cerevisiae mec2-1 strain, at 50.0 µM, active compounds read high. The gist of the method: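 Readout is yeast growth inhibition, normalised to vehicle-treated controls, in the mec2-1 strain exposed to compound.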
A short description of test [3]: NCI Yeast Anticancer Drug Screen. Data for the sgs1 mgt1 strain (AID 161).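 Further: 0% = growth of cultures given vehicle only.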 Conditions: S. cerevisiae sgs1 mgt1 strain, at 50.0 µM, active compounds read high. The gist of the method:
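Percent growth inhibition was derived by comparing compound-exposed mutant yeast with vehicle-exposed cultures. The strain carries alterations in DNA damage repair.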

The nature of test [4]: NCI Yeast Anticancer Drug Screen. Data for the cln2 rad14 strain (AID 165).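 Further: 0% = growth equal to vehicle treated cultures.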 The note with it: S. cerevisiae cln2 rad14 strain, at 50.0 µM, active compounds read high. The gist of the method: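 Relative to vehicle controls, growth inhibition of compound-treated cln2 rad14 yeast was recorded.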
A short description of test [5]: NCI Yeast Anticancer Drug Screen. Data for the bub3 strain (AID 167). Conditions: S. cerevisiae bub3 mutant strain, at 50.0 µM, active compounds read high. The method, boiled down:
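In this screen, a yeast mutant lacking normal mitotic checkpoint function is challenged with compound. Relative growth versus vehicle gives the inhibition value.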

The nature of test [6]: NCI Yeast Anticancer Drug Screen. Data for the mlh1 rad18 strain (AID 175). The note with it: S. cerevisiae mlh1 rad18 strain growth inhibition; at 50.0 µM; active compounds read high. The gist of the method:
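Test agents were incubated with a yeast strain of defined genotype (DNA damage repair defect). Inhibition of growth was derived by comparison with vehicle-exposed cultures.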

About 79,000 compounds went through this panel and 15% of them were active in at least one assay; those are over-represented in the sample as a whole. A number with no mark means an inactive call. Active and inactive are the calls of the source. No stated cut-off is given here; in the data, active means growth inhibition above about 70%; inactive means the rest.

Turning to `O=C(CC(c1ccccc1)C(Br)[N+](=O)[O-])c1ccccc1` (centres undefined), the growth inhibition in test [1] was 27.6%; in test [2], -0.35%; in test [3], 36.6%; in test [4], -9.9%; in test [5], 40%; in test [6] it was 32.4%.

On to `O=C1C=C(Nc2ccc(S(=O)(=O)Nc3ncccn3)cc2)c2ccccc2C1=O`, for which the growth inhibition is 27.4% in test [1]; 41.5% in test [2]; 50.1% in test [3]; 30.8% in test [4]; 18.9% in test [5]; 44.6% in test [6].

On to `O=c1[nH]nc(-c2ccc(Cl)cc2)[nH]1`, for which the growth inhibition in test [1] was 9.35%; in test [2] it was -4.25%; in test [3], -3.85%; in test [4], -30.1%; in test [5], -5.8%; in test [6] it was -3.9%.

`O=C(O)c1c(Br)c(Br)c(Br)c(Br)c1C(=O)Nc1ccc(Cl)cc1C(F)(F)F`: the growth inhibition in test [1] was 1.35%; in test [2] it was 10.1%; in test [3] it was 11.1%; in test [4], -6.55%; in test [5], 0.3%; in test [6], 13.3%.

For the molecule `CC(=O)Oc1cccc(C)c1`, the growth inhibition is -20.6% in test [1]; -4.75% in test [2]; -18.8% in test [3]; -28.4% in test [4]; -13.2% in test [5]; -5.65% in test [6].

Take `O=[N+]([O-])c1ccc(OC2CC3C4C=CC3C2C4)c([N+](=O)[O-])c1` (centres undefined): the growth inhibition in test [1] is -27.9%; in test [2] it was -17.1%; in test [3], -5.45%; in test [4], 20.8%; in test [5], -9.6%; in test [6] it was -24.6%.

Regarding `CC1=NN(C(=O)CC(=O)NC(=O)CC(=O)Nc2ccccc2F)C(=O)C1N=Nc1ccc([N+](=O)[O-])cc1` (centres undefined), the growth inhibition is 20.5% in test [1]; 22.6% in test [2]; 30% in test [3]; 16.3% in test [4]; 12.1% in test [5]; 8.2% in test [6].

As to `COc1cc(NC=C2C(=O)OC(C)(C)OC2=O)c(OC)c(C)c1OC`, the growth inhibition in test [1] was 1.25%; in test [2], -27.1%; in test [3], -10.1%; in test [4], 0.5%; in test [5] it was -22.9%; in test [6] it was 4.15%.

As to `ON1c2ccccc2-c2ccccc2C1(c1ccccc1)c1ccccc1`, the growth inhibition is 95.8% (active) in test [1]; 96.6% (active) in test [2]; 78.7% (active) in test [3]; 69.8% in test [4]; 71.5% (active) in test [5]; 97.3% (active) in test [6].

Take `O=C1OCC(O)=C1C(c1ccc(Cl)cc1)c1cc2c(cc1O)OCO2` (centres undefined): the growth inhibition in test [1] is -19.9%; in test [2], -16.7%; in test [3], -28.1%; in test [4] it was -16.3%; in test [5], 0.05%; in test [6], -37.5%.

For the molecule `CN(C)CCCNc1nc2cc(Cl)ccc2o1`, the growth inhibition in test [1] was -7.1%; in test [2] it was -9.85%; in test [3], -5.7%; in test [4], -38.6%; in test [5] it was 6.7%; in test [6] it was -2.4%.

With `O=C(O)CC(=O)CC(=O)c1ccccc1`, the growth inhibition in test [1] was -14.8%; in test [2], -18.5%; in test [3], -23.4%; in test [4], -30.7%; in test [5], -2.1%; in test [6] it was -7.4%.

Take `COc1ccc2nc3c([N+](=O)[O-])ccc(NCCCN(C)C)c3c(NCCCN(C)C)c2c1`: the growth inhibition is -5.15% in test [1]; 9.3% in test [2]; 11.7% in test [3]; 38.3% in test [4]; -28.4% in test [5]; -1.6% in test [6].

`[Cl][Pt+2][Cl].[NH-]C1CCCC1[NH-]` (centres undefined): the growth inhibition in test [1] was 13.8%; in test [2], 9%; in test [3] it was 20.9%; in test [4] it was 3.8%; in test [5], 21.9%; in test [6], 36.8%.

On to `O=P(CCC(O)c1ccccc1)(c1ccccc1)c1ccccc1` (centres undefined), for which the growth inhibition in test [1] is -7.45%; in test [2], 5.65%; in test [3], -0.65%; in test [4], 0.5%; in test [5], -9.6%; in test [6] it was 9.8%.

Consider `c1ccc(CNC(c2ccccc2)C(NCc2ccccc2)c2ccccc2)cc1` (centres undefined), for which the growth inhibition was -7.35% in test [1]; -0.75% in test [2]; -14.3% in test [3]; -38.4% in test [4]; 6.15% in test [5]; 10.2% in test [6].

In the case of `CCCCN1C(=O)c2cc(=O)[nH]c(O)c2C1C` (centres undefined), the growth inhibition was -19.4% in test [1]; 6.35% in test [2]; -25.9% in test [3]; -0.55% in test [4]; -27.1% in test [5]; 3.25% in test [6].

As for `Nc1ncnc2c1nc(-c1ccccc1)n2C1OC(CO)C(O)C1O` (centres undefined), the growth inhibition is 27.4% in test [1]; 35.2% in test [2]; -10.7% in test [3]; 9.75% in test [4]; 35.5% in test [5]; 34.4% in test [6].

For `FCCCCSc1ncnc2nc[nH]c12`, the growth inhibition in test [1] was -25.3%; in test [2], -15.2%; in test [3] it was -24.7%; in test [4], -33.4%; in test [5], -11.5%; in test [6], -17.2%.

For the molecule `CC(=O)CC(C)(C)NNS(=O)(=O)c1ccc(C)cc1`, the growth inhibition in test [1] was 7.8%; in test [2], -0.65%; in test [3] it was -4.1%; in test [4], -20.9%; in test [5], 5.35%; in test [6], -13.6%.

On to `CN1C(=O)/C(=N/N(c2ccccc2)c2ccccc2)c2ccccc21`, for which the growth inhibition in test [1] is -5.4%; in test [2], 26.6%; in test [3] it was -3.85%; in test [4], -3.55%; in test [5], 21.2%; in test [6], 5.5%.

As to `Cc1ccc(C(C)(C)C)c2oc(=O)cc(C)c12`, the growth inhibition in test [1] was 20.2%; in test [2], 8.75%; in test [3] it was 12.9%; in test [4], 5%; in test [5], 5.05%; in test [6] it was 19.8%.

Turning to `Cc1ccc([N+](=O)[O-])cc1S(=O)(=O)O`, the growth inhibition in test [1] was 24.4%; in test [2], 13.2%; in test [3] it was 21.8%; in test [4] it was 11.7%; in test [5], 20%; in test [6] it was 2.45%.

`CC(=O)OCC1OC(n2nc(/C=C/c3ccco3)c(=O)n(-c3ccccc3)c2=S)C(OC(C)=O)C(OC(C)=O)C1OC(C)=O` (centres undefined): the growth inhibition is 57.5% in test [1]; 14.8% in test [2]; 61% in test [3]; 29.4% in test [4]; 16.4% in test [5]; 56.4% in test [6].

In the case of `COCC1CCCCC1O` (centres undefined), the growth inhibition in test [1] was -9.95%; in test [2], 7.15%; in test [3] it was 3.05%; in test [4], 26.8%; in test [5], 18.1%; in test [6], -2.35%.

Take `O=C(O)Cc1cc(O)c(CC(=O)O)cc1O`: the growth inhibition was -11.9% in test [1]; -21.9% in test [2]; -49.4% in test [3]; -20.4% in test [4]; -22.4% in test [5]; -4.1% in test [6].

`CCC(CC)C(=O)NCC(=O)NO`: the growth inhibition in test [1] is 2.25%; in test [2] it was 2.85%; in test [3], 1%; in test [4] it was -36%; in test [5] it was 0.6%; in test [6] it was 9.15%.

Take `NC1(C(=O)O)CCCc2ccccc21` (centres undefined): the growth inhibition in test [1] was 13.3%; in test [2], 8.15%; in test [3], -1.1%; in test [4], -1.7%; in test [5], -12.6%; in test [6] it was 8.95%.

`O=C(/C=C/c1ccc(O)cc1)c1ccc2c(c1)OCO2`: the growth inhibition in test [1] is 8.05%; in test [2], 23.3%; in test [3] it was 25.8%; in test [4], -1.55%; in test [5] it was 43%; in test [6], 43.8%.

On to `CCCCCC(Cl)(CC)CCCCC`, for which the growth inhibition was -23.4% in test [1]; -0.6% in test [2]; -16.6% in test [3]; -39.7% in test [4]; 1.45% in test [5]; -8.85% in test [6].

For the molecule `O=C(CCl)Nc1cc(Cl)c(Cl)cc1Cl`, the growth inhibition is 32.4% in test [1]; 21.8% in test [2]; 58.1% in test [3]; 2.75% in test [4]; 64.8% in test [5]; 37% in test [6].

With `CCOC(=O)N1CC2CCc3c(ccc4ccccc34)N2C1=O` (centres undefined), the growth inhibition in test [1] is -2.35%; in test [2], 10.5%; in test [3], -4.5%; in test [4], -3.6%; in test [5], 7.4%; in test [6], 14.2%.

For `O=S1(=O)OCCC1C(O)(c1ccccc1)c1ccccc1` (centres undefined), the growth inhibition was 1.7% in test [1]; -3.65% in test [2]; 6.8% in test [3]; -49.3% in test [4]; 11.2% in test [5]; 16.9% in test [6].

Regarding `O=[N+]([O-])c1ccc(OS(=O)(=O)Cc2ccccc2)cc1`, the growth inhibition is 3.8% in test [1]; -9.35% in test [2]; 8.95% in test [3]; -36.6% in test [4]; 3.95% in test [5]; -9.25% in test [6].

Regarding `CCOC(=O)C(NC(=O)CC(C)C)(N1CCN(c2cc3c(cc2F)c(=O)c(C(=O)O)cn3C2CC2)CC1)C(F)(F)F` (centres undefined), the growth inhibition in test [1] is -5.8%; in test [2] it was -26.3%; in test [3], -0.2%; in test [4], 12.5%; in test [5], -24.9%; in test [6], -17.9%.

Regarding `CCOC(=O)CC(=O)c1sc(SC)c(C#N)c1N`, the growth inhibition in test [1] is -8%; in test [2], -9.6%; in test [3], -10.2%; in test [4], -2%; in test [5], 1.6%; in test [6], 1.6%.

On to `C=C(C)C(=O)Nc1ccc(NS(=O)(=O)c2ccc(C(C)CC)cc2)c(O)c1` (centres undefined), for which the growth inhibition was 9.3% in test [1]; -8.7% in test [2]; 18.1% in test [3]; 35.5% in test [4]; 14.9% in test [5]; 1.2% in test [6].

Take `Cc1ccc2c(c1)nc1n2C(c2c(F)cccc2F)SC1` (centres undefined): the growth inhibition in test [1] is 0.15%; in test [2], -6.45%; in test [3] it was 26.9%; in test [4], 13.4%; in test [5], 29.3%; in test [6] it was -3.7%.

Turning to `COc1ccccc1NC(=O)CC(=O)n1nc(-c2ccccc2)c(N=Nc2ccccc2[N+](=O)[O-])c1-c1ccccc1`, the growth inhibition in test [1] is -0.4%; in test [2] it was -15.5%; in test [3], 27.9%; in test [4] it was 0.5%; in test [5], 25.3%; in test [6], 15.5%.
